Assay results: PubChem BioAssay AID1159580 (chemical genetic matrix, 2015)
Among all 5,500 compounds or so, about 2,000 (36%) were called active. About 18% were inconclusive and are not listed. Rule as the data show it: active = normalized growth mostly below about 0.91 (no sharp cut-off); inconclusive = no clear call, values can overlap the other calls; inactive = mostly above about 0.92. Some of the results follow.

Test: chemical genetic growth profiling, strain panel (AID 1159580);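 also: tested at 20 µM; growth read once vehicle control cultures reached saturation at 30 °C; 1 = growth at the plate median or of vehicle wells; lower values mean less growth of the strain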
Conditions: growth OD

Measured: normalized growth

O=C(O)c1ccc(S(=O)(=O)N(Cl)Cl)cc1
inactive: S. cerevisiae deletion strains, locus YJR066W, strain TOR1, active compounds read low 0.916 | S. cerevisiae deletion strains, locus YKL009W, strain mrt4, active compounds read low 0.99 | S. cerevisiae deletion strains, locus YKL068W, active compounds read low 1 | S. cerevisiae deletion strains, locus YKL085W, strain MDH1 (second series), active compounds read low 1.01 | S. cerevisiae deletion strains, locus YKL085W, strain MDH1, active compounds read low 1.01 | S. cerevisiae deletion strains, locus YKL160W, strain elf1, active compounds read low 1.05 | S. cerevisiae deletion strains, locus YKL190W, strain CNB1, active compounds read low 1 | S. cerevisiae deletion strains, locus YKR001C, strain vps1, active compounds read low 1.02 | S. cerevisiae deletion strains, locus YKR026C, strain gcn3, active compounds read low 0.977 | S. cerevisiae deletion strains, locus YKR091W, strain srl3, active compounds read low 0.989 | S. cerevisiae deletion strains, locus YLL001W, strain dnm1, active compounds read low 1.03 | S. cerevisiae deletion strains, locus YLL026W, active compounds read low 0.976 | S. cerevisiae deletion strains, locus YLL041C, strain sdh2, active compounds read low 0.989 | S. cerevisiae deletion strains, locus YLR027C, strain aat2, active compounds read low 0.985 | S. cerevisiae deletion strains, locus YLR039C, strain RIC1, active compounds read low 0.985 | S. cerevisiae deletion strains, locus YLR058C, strain SHM2, active compounds read low 1.01 | S. cerevisiae deletion strains, locus YLR102C, strain apc9, active compounds read low 1.02 | S. cerevisiae deletion strains, locus YLR113W, strain HOG1, active compounds read low 0.961 | S. cerevisiae deletion strains, locus YLR221C, strain rsa3, active compounds read low 1.02 | S. cerevisiae deletion strains, locus YLR258W, strain gsy2, active compounds read low 0.994 | S. cerevisiae deletion strains, locus YLR262C, strain YPT6 (second series), active compounds read low 1 | S. cerevisiae deletion strains, locus YLR262C, strain YPT6, active compounds read low 0.995 | S. cerevisiae deletion strains, locus YLR268W, strain sec22, active compounds read low 1 | S. cerevisiae deletion strains, locus YLR320W, strain mms22, active compounds read low 1.05 | S. cerevisiae deletion strains, locus YLR330W, strain CHS5, active compounds read low 0.999 | S. cerevisiae deletion strains, locus YLR342W, strain FKS1 (second series), active compounds read low 0.993 | S. cerevisiae deletion strains, locus YLR342W, strain FKS1, active compounds read low 0.983 | S. cerevisiae deletion strains, locus YLR357W, strain rsc2, active compounds read low 1.01 | S. cerevisiae deletion strains, locus YLR370C, strain arc18, active compounds read low 0.974 | S. cerevisiae deletion strains, locus YLR371W, strain rom2, active compounds read low 1.01 | S. cerevisiae deletion strains, locus YLR384C, strain iki3, active compounds read low 0.988 | S. cerevisiae deletion strains, locus YLR418C, strain cdc73, active compounds read low 0.951 | S. cerevisiae deletion strains, locus YML016C, strain PPZ1, active compounds read low 1.01 | S. cerevisiae deletion strains, locus YML032C, strain rad52, active compounds read low 1.02 | S. cerevisiae deletion strains, locus YML120C, strain ndi1, active compounds read low 1.03 | S. cerevisiae deletion strains, locus YML124C, strain tub3, active compounds read low 1.03 | S. cerevisiae deletion strains, locus YMR058W, strain fet3, active compounds read low 0.983 | S. cerevisiae deletion strains, locus YMR078C, strain ctf18, active compounds read low 1.03 | S. cerevisiae deletion strains, locus YMR125W, strain sto1, active compounds read low 1.02 | S. cerevisiae deletion strains, locus YMR129W, active compounds read low 0.984 | S. cerevisiae deletion strains, locus YMR205C, strain PFK2, active compounds read low 1.04 | S. cerevisiae deletion strains, locus YMR223W, strain ubp8, active compounds read low 1.02 | S. cerevisiae deletion strains, locus YMR231W, strain pep5, active compounds read low 0.978 | S. cerevisiae deletion strains, locus YMR307W, strain GAS1, active compounds read low 0.964 | S. cerevisiae deletion strains, locus YNL067W, strain RPL9B, active compounds read low 1 | S. cerevisiae deletion strains, locus YNL071W, strain lat1, active compounds read low 0.998 | S. cerevisiae deletion strains, locus YNL128W, strain TEP1, active compounds read low 1.02 | S. cerevisiae deletion strains, locus YNL183C, strain NPR1, active compounds read low 0.926 | S. cerevisiae deletion strains, locus YNL209W, strain ssb2, active compounds read low 0.983 | S. cerevisiae deletion strains, locus YNL233W, strain BNI4, active compounds read low 0.997 | S. cerevisiae deletion strains, locus YNL248C, strain rpa49, active compounds read low 1.06 | S. cerevisiae deletion strains, locus YNL250W, strain rad50, active compounds read low 1.02 | S. cerevisiae deletion strains, locus YNL271C, strain bni1, active compounds read low 1.03 | S. cerevisiae deletion strains, locus YNL298W, strain CLA4, active compounds read low 1.05 | S. cerevisiae deletion strains, locus YNL307C, strain MCK1, active compounds read low 1.01 | S. cerevisiae deletion strains, locus YNL322C, strain KRE1 (second series), active compounds read low 0.992 | S. cerevisiae deletion strains, locus YNR049C, strain mso1, active compounds read low 0.975 | S. cerevisiae deletion strains, locus YNR052C, strain pop2, active compounds read low 1.01 | S. cerevisiae deletion strains, locus YOL006C, strain TOP1, active compounds read low 1.01 | S. cerevisiae deletion strains, locus YOL012C, strain htz1 2.24 | S. cerevisiae deletion strains, locus YOL147C, strain pex11, active compounds read low 1.02 | S. cerevisiae deletion strains, locus YOR001W, strain rrp6, active compounds read low 0.944 | S. cerevisiae deletion strains, locus YOR061W, strain CKA2, active compounds read low 1.01 | S. cerevisiae deletion strains, locus YOR069W, strain VPS5, active compounds read low 0.998 | S. cerevisiae deletion strains, locus YOR070C, strain gyp1, active compounds read low 0.967 | S. cerevisiae deletion strains, locus YOR080W, strain dia2, active compounds read low 0.969 | S. cerevisiae deletion strains, locus YOR083W, strain WHI5, active compounds read low 1.05 | S. cerevisiae deletion strains, locus YOR106W, strain vam3, active compounds read low 1.06 | S. cerevisiae deletion strains, locus YOR136W, strain idh2, active compounds read low 1.02 | S. cerevisiae deletion strains, locus YOR144C, strain elg1, active compounds read low 1.02 | S. cerevisiae deletion strains, locus YOR184W, strain ser1, active compounds read low 0.992 | S. cerevisiae deletion strains, locus YOR231W, strain MKK1, active compounds read low 0.971 | S. cerevisiae deletion strains, locus YOR265W, strain rbl2, active compounds read low 0.981 | S. cerevisiae deletion strains, locus YOR270C, strain vph1, active compounds read low 1.01 | S. cerevisiae deletion strains, locus YOR290C, strain snf2, active compounds read low 1 | S. cerevisiae deletion strains, locus YOR316C, strain cot1, active compounds read low 1.02 | S. cerevisiae deletion strains, locus YPL051W, strain arl3, active compounds read low 1.02 | S. cerevisiae deletion strains, locus YPL055C, strain LGE1, active compounds read low 0.979 | S. cerevisiae deletion strains, locus YPL078C, strain atp4, active compounds read low 1.05 | S. cerevisiae deletion strains, locus YPL106C, strain sse1, active compounds read low 0.985 | S. cerevisiae deletion strains, locus YPL240C, strain hsp82, active compounds read low 0.989 | S. cerevisiae deletion strains, locus YPL241C, strain CIN2, active compounds read low 1 | S. cerevisiae deletion strains, locus YPL256C, strain CLN2, active compounds read low 0.97 | S. cerevisiae deletion strains, locus YPR119W, strain clb2, active compounds read low 1.02 | S. cerevisiae deletion strains, locus YPR141C, strain kar3, active compounds read low 1.02 | S. cerevisiae deletion strains, locus YPR163C, strain tif3, active compounds read low 1.04 | S. cerevisiae deletion strains, locus YPR167C, strain met16, active compounds read low 1.02 | S. cerevisiae deletion strains, strain wtn01, active compounds read low 1.01 | S. cerevisiae strains, strain wild type, active compounds read low 1
